# High-throughput results from PubChem.
# FLuc modulator: firefly luciferase modulation, counter-screen for miR-21 project; purified FLuc, Km substrates, luminescence inhibition; Potency, µM (top dose mostly 57.5 µM), hits mostly inhibitors; P08659; AID 588342; 6.9% of 360,000 active; note: nearly all actives have a fitted effect of over 55% in size
# Target sequence (P08659 whole entry, looked up): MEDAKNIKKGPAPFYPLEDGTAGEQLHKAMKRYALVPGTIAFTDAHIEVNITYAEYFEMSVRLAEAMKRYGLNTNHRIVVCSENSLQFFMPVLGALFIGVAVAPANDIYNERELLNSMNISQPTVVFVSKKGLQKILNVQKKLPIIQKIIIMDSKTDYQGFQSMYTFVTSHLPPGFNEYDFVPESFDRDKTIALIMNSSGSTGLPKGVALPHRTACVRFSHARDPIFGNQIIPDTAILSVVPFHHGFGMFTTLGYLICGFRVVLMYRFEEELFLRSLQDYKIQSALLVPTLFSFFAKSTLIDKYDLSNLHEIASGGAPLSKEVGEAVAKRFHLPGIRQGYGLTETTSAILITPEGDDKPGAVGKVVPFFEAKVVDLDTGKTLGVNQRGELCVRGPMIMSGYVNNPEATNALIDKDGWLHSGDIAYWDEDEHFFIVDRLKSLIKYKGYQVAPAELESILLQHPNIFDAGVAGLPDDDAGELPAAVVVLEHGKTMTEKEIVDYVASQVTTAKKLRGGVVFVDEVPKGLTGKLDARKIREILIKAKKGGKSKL
#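 Purified P. pyralis luciferase, 10 nM final, with Km-level 10 uM D-luciferin and 10 uM ATP in 50 mM Tris acetate pH 7.5, 10 mM Mg acetate, 0.01% Tween-20, 0.05% BSA; 6-point qHTS titration about 60 µM downward; luminescence read.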
# NPC1 promoter act: activators of NPC1 promoter. Potency, µM (series often up to 9.22 µM), hits mostly activators. 2.4% of 320,000 active. Huh7 NPC1 promoter luciferase reporter, 24 h; note: nearly all actives have a fitted effect of over 60% in size
#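 Huh7 cells stably carrying NPC1 promoter–luciferase, plated in Opti-MEM with 10% FBS for 2 h, were exposed to compound in DMSO for 24 h at 37 °C; luciferase reagent was added for 10 min and luminescence read.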
# SMN2 splice up: SMN2 splice variant enhancement; HEK293 SMN2-luciferase splicing reporter, luminescence, 30-36 h; Potency, µM (highest dose often 46.1 µM), actives largely listed as activators; 2.8% of 210,000 active; AID 1458; note: nearly all actives have a fitted effect of over 55% in size
#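 qHTS luciferase splicing reporter: luminescence rises when SMN2 exon 7 is included in transfected HEK293 cells. Compound exposure lasted 30-36 h at 37C, with 4.5 mM final sodium butyrate as control, followed by a ONE-Glo read.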
# ELG1 repair inh: ELG1-dependent DNA repair inhibition | HEK293T ELG1-luciferase reporter, luminescence, 16 h; DNA damage induced by 5-fluorouridine | Potency, µM (titrated, usually from 46.1 µM), actives largely listed as inhibitors | 2.3% of 330,000 active; note: nearly all actives have a fitted effect of over 55% in size
#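 Overnight (16 hr) co-exposure of 2,000 cells/well to 5-fluorouridine and compound at 37 °C preceded detection. Luciferase was quantified via ONE-Glo luminescence; loss of signal denotes inhibition.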
# ELG1 genotox: inducers of genotoxicity in HEK293T ELG1-luciferase cells; HEK293T ELG1-luciferase reporter, luminescence, 16 h; Potency, µM (highest dose often 46 µM), actives largely listed as activators; 1.3% of 330,000 active; AID 504466; note: nearly all actives have a fitted effect of over 60% in size
#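 HEK293T cells expressing luciferase-tagged ELG1 were treated with compound or DMSO for 16 hr at 37°C. Luciferase activity was then read after 30 min with ONE-Glo at room temperature; rising signal flags genetic stress.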
# Rab9 promoter act: activates the Rab9 promoter | Huh7 Rab9 promoter-luciferase reporter, luminescence, 24 h | Potency, µM (doses to about 9.22 µM), hits mostly activators | 2.8% of 320,000 active; note: nearly all actives have a fitted effect of over 60% in size
#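 Stable Rab9-luc Huh7, 1500 cells/well, 2 h settle; cmpd in DMSO, 24 h, 37 °C/5% CO2; luciferase reagent 10 min RT; luminescence.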
# A number is an active result; n = inactive; u = inconclusive; x = no result shown; [ ] = dose if it differs, or a comment. Only some compounds are listed: those with a hit (about 9.3% of all), similar ones and a draw of the others. Calls come from the whole dose curve; as a rule, active = well fitted curve in the direction sought with a large enough effect; inconclusive = small, poorly fitted or top-dose-only effect, or another doubt; inactive = no such curve, though single readings can be large; an effect the other way counts as inactive or inconclusive.
SMILES,FLuc modulator,NPC1 promoter act,SMN2 splice up,ELG1 repair inh,ELG1 genotox,Rab9 promoter act
COc1ccccc1N1CCN(C(=O)c2oc3ccccc3c2N)CC1,n,x,n,x,x,x
CCc1cccc(NC(=O)C2CCCN(S(=O)(=O)c3cccs3)C2)c1 (stereo not given),n,n,n,n,n,n
COc1c(Cl)cnn(-c2cccc(C)c2)c1=O,n,n,x,n,n,n
Cc1ccc2c(CNC3CCCCC3)c(C(=O)O)n(Cc3ccc(F)cc3)c2c1,n,x,x,x,x,x
CC(C)c1ccc2c(c1)[C@H]1OCC[C@H]1[C@@H](c1cccs1)N2,9.53µM,n,n,u,n,n
COC(=O)c1cccc(NC(=O)Nc2ccccc2OC)c1,12µM,n,x,u,u,u
O=c1c(-c2ccc(O)cc2)coc2cc(OC3OC(CO)C(O)C(O)C3O)cc(O)c12 (stereo not given),24µM,u,u,u,15µM,u
COc1c(C)cccc1C(=O)Nc1ccc(N2CCN(C(=O)c3ccccc3C)CC2)cc1,n,n,x,10.3µM,n,n
CCc1ccc(CCC(=O)Nc2ccccc2C(=O)O)o1,19µM,u,u,u,u,u
Cc1nn(-c2ccccc2)c(C)c1/C=N/NC(=O)c1cc(-c2ccc(Cl)s2)[nH]n1,10.7µM,n,n,u,n,n
O=C(c1cc(-c2ccncc2)nc2ccc(Br)cc12)N1CCN(c2ccccn2)CC1,17µM,x,n,x,x,x
O=C(O)Cc1ccc(NC(=O)COc2ccc3ccccc3c2)cc1,19µM,n,x,n,n,n
CC(=C/c1ccccc1)/C=C1/SC(N2CCOCC2)=NC1=O,15µM,u,u,u,n,u
Nc1n[nH]c(N)c1N=Nc1cccc(F)c1,23.9µM,n,n,n,n,n
Cc1ccccc1NC(=O)c1ccc(Cn2cc([N+](=O)[O-])cn2)o1,n,n,x,n,n,n
CCOC(=O)c1cc2c(s1)-c1ccccc1CC2,11µM,n,n,u,n,n
Clc1cccc(Cl)c1CSc1nnc(-c2ccncc2)s1,15µM,n,x,u,n,n
COc1ccccc1OCC(=O)NCC1(N(C)C)CCCCC1,n,x,x,x,x,x
CCOc1ccc(C(C)=O)cc1COC(=O)c1ccc2c(c1)NC(=O)CS2,x,n,x,16µM,n,n
COc1ccc(/C=C/C=C2\N=C(SC)SC2=O)cc1,5.4µM,n,x,u,n,n
COc1ccc2c(c1)CCc1cc(C(=O)N3CCN(c4ccc(N5CCOCC5)nn4)CC3)sc1-2,u,n,n,20.6µM,n,n
COc1ccc(C(=O)N/C=C/n2cnc3cc(C(F)(F)F)ccc32)cc1,n,n,x,n,n,n
CC(C)(C)c1ccc(OC(=O)c2cccnc2)cc1,12µM,n,n,n,n,n
Cc1ccc(CONC(=O)c2ccc(Cl)cc2)cc1,u,n,x,u,u,u
CCOc1ccc2nc(N3C(=O)CNC3=S)sc2c1,0.85µM,0.71µM,x,u,21µM,0.56µM
SMILES,FLuc modulator,NPC1 promoter act,SMN2 splice up,ELG1 repair inh,ELG1 genotox,Rab9 promoter act
COc1cc(/C=C2\CC/C(=C\c3cc(OC)c(O)c(OC)c3)C2=O)cc(OC)c1O,u,n,n,7.3µM,n,n
COc1ccc(-c2cc(C(=O)NC3CCCC3)c3ccccc3n2)cc1,6.75µM,n,x,n,n,n
Cc1nc(-c2ccccc2)nc2[nH]ccc(=O)c12,12µM,n,u,u,u,u
CCOc1ccc(NC(=O)c2oc3ccccc3c2NC(=O)C(C)(C)C)cc1,n,x,n,x,x,x
O=C(O)c1cc(N/N=C/c2ccc(-c3ccc(F)cc3)o2)ccc1Cl,9.5µM,u,x,u,u,u
COc1ccc(N2CCN(C(=O)CNC(=O)c3nn(-c4ccc(OC)cc4)c(=O)c4ccccc34)CC2)cc1,u,n,x,n,n,n
COc1ccc(N/C=C\C(=O)c2ccc(Br)cc2)cc1OC,u,u,u,u,n,u
COc1ccc(-c2nc3cc(C(C)C)ccc3o2)cc1NC(=O)c1ccccc1[N+](=O)[O-],2.7µM,x,n,x,x,x
O=C(O)C1CCCCN1C(=O)c1cc2c(s1)CCCCC2 (stereo not given),x,n,x,n,n,n
O=C(CCCSc1nc2ccccc2[nH]1)N1CCN(c2ccccc2)CC1,n,n,n,23µM,n,n
Cc1cccc(C(=O)Nc2cccc3cccnc23)c1,21µM,4µM,x,u,n,3.2µM
COc1ccc(N(/N=C2\Sc3ccccc3C2=O)C(C)=O)cc1,12µM,n,15.8µM,u,u,u
COc1ccc2nc(NC(=O)CSc3nnc(-c4ccoc4C)n3C)sc2c1,2.7µM,2.8µM,u,u,n,3.5µM
CN(C)/C=C(\C=O)c1ncc(C(F)(F)F)cc1Cl,n,n,n,n,n,n
Cc1cc(C(=O)N/N=C/c2sccc2C)no1,u,n,u,u,n,n
CCOC(=O)C1(CC2CCCCO2)CCN(Cc2ccccc2-c2ccco2)CC1 (stereo not given),n,n,x,n,n,n
